Screen size: about 45,000 compounds; about 65 (0.1%) were called active. The sample as a whole holds a higher share of actives than the screen did. Values without a mark were called inactive. The call rests on the fitted dose curve; in most records, active means well fitted activation curve with a large enough effect; inconclusive means small, poorly fitted or top-dose-only effect; inactive means no such curve, though single readings can be large or run the other way.
Target: Galactocerebrosidase (Homo sapiens) (UniProt P54803)
Assay: A Novel Cell-Based Assay to Identify Small Molecules for B -Galactocerebrosidase; further: 0% is about no effect; nearly all actives have a fitted effect of over 65% in size
Conditions: 145M-Twi-hGALC-G270D cells (Twitcher mouse brain line with human GALC G270D), HMU-beta-Gal fluorescence, 48 h; series mostly up to 57.5 µM; activation: at the top concentration
Text: Lysosomal storage diseases (LSDs) are caused by genetic mutations in genes encoding proteins important for normal lysosomal function. Globoid cell leukodystrophy (GLD), mostly known as Krabbe disease, is a prototype of the neurological LSDs caused by deficiency of beta-galactocerebrosidase (GALC). In brain specimens of GLD patients, psychosine levels are substantially elevated. At elevated concentrations, psychosine becomes cytotoxic to neuronal cells, particularly to oligodendrocytes (OLG), neural cells responsible for myelin formation. Therefore, the biochemical disturbances in GLD are manifested by different degrees of brain demyelination resulting in a broad spectrum of neurological manifestations. Most of the FDA-approved therapies are based on enzyme replacement therapeutic (ERT) agents, which treat non-neurological symptoms of Gaucher disease, Fabry disease, few mucopolysaccharidoses and Pompe disease. Unfortunately, in GLD, a primarily neurological LSD, ERT agents, as large molecular weight molecules unable to cross the blood-brain barrier, which makes this an inefficacious therapeutic approach. In GLD, increasing the residual GALC activity just above the critical threshold (~10% of wild type enzymatic activity), the cytotoxic levels of psychosine will be reduced, avoiding the OLGs apoptosis and the subsequent demyelination process. This will translate in disease stabilization and amelioration of GLD patient symptoms.
A cell-based assay in 1,536-well plate format was developed to implement a quantitative high-throughput screening (qHTS) assay using GLD-disease relevant cells to identify small molecules that produce enhancements of the residual enzymatic activity levels of mutants GALC found and prevalent in GLD patients. Compounds that are active may therefore have some therapeutic application for GLD. After the treatment of live cells for a determined period, using a fluorescent GALC specific substrate, the mutant residual GALC activity is measured. This cell-based qTHS assay was used to screen part of the MLPCN library for small molecule able to increase the mutant GALC enzymatic activity. In this assay, increased fluorescent signal corresponds to enhanced levels of mutant GALC residual enzymatic activity. Activation is the desired outcome for this assay.
NIH Chemical Genomics Center [NCGC]
NIH Molecular Libraries Probe Centers Network [MLPCN]
Assay Submitter (PI): Gustavo Maegawa MD,PhD, University of Florida, Gainesville, FL
2)#Two cell lines were established for the assay: 145M-Twi-hGALC-G270D (brain-derived Twitcher cell line stably expressing human GALC-G270D) and 145M-Twi-hGALC-WT (same 145M-Twi stably expressing human GALC wild type). The Twitcher is the murine C57B/6 model for GLD with naturally occurring homozygous nonsense GALC mutation. The 145M-Twi cell line was established at Maegawa lab (Ribbens J et al 2014).
a.#Media: DMEM/F12 (1:1) with 10% fetal bovine-serum (FBS) with penicillin/streptomycin (PS-1X - 100 I.U./mL of penicillin+100 ug/mL of streptomycin).
b.#The 6-Hexadecanoylamino-4-methylumbelliferyl-b-D-galactoside (HMU-B-gal) substrate was prepared as per Wiederschain et al 1992. Using 20-mL borosilicate tubes, 2.20 mg of HMU-b-Gal was added in each tube to prepare substrate-film with a final air-nitrogen stream evaporation to remove all diluent solvents.
c.#The HMUb-Gal substrate buffer consists of 0.2 M Na2HPO4 (sodium phosphate dibasic)/ 0.1 M Citric Acid with the pH adjusted to 5.2 using HCl. Sodium Azide at 0.02% and Sodium Taurocholate (NaTC) at 1 mg/mL were added to this substrate buffer.
d.#The HMU-b-Gal stopping buffer consist of 0.5 M NaHCO3 (sodium bicarbonate) /0.5 M Na2CO3 (sodium carbonate). […] Triton X-100 at 0.25% was added.
4)#Preparation of HMU-b-Gal substrate tubes
Adding 18.6 mL of the HMUb-Gal substrate buffer to each 20-mL tube (2.20 mg of HMU-b-Gal) will reach a concentration of 0.2 mM. Vortex well the tube until the solution is fully homogenized (clear cloudy solution). […]

Sequence of Galactocerebrosidase (Homo sapiens) (P54803 whole entry G286D): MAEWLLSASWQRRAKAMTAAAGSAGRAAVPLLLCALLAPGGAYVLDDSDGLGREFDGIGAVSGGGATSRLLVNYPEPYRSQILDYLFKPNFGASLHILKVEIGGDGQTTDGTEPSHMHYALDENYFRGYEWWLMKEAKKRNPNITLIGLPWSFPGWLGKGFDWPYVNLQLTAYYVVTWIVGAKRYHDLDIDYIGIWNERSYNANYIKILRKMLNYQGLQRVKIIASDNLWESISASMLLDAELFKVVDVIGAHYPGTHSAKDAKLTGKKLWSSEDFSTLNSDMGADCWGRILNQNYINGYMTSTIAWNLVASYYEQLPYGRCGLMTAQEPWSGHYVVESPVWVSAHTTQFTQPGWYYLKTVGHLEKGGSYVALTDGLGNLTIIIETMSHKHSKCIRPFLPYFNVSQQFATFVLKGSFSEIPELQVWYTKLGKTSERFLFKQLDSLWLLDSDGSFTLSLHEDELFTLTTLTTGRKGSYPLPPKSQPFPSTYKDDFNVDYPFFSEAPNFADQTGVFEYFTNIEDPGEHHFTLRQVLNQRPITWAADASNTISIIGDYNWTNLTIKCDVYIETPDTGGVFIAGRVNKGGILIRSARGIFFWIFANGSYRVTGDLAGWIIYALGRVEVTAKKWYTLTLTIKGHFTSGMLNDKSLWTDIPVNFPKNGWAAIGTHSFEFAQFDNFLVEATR

Compound | activation [%]
COc1ccc(CNC(=O)CC2Oc3ccc(C)cc3NC2=O)cc1 (configuration not stated) | -16.9
CCC(=O)N1c2ccccc2CC1C(=O)N1CCN(c2ccccc2)CC1 (configuration not stated) | 11.7
CCc1ccc(-n2nc(C)c3c(C)cc(=O)n(CC(=O)Nc4ccc(F)cc4C)c32)cc1 | -3.14
CCOC(=O)c1ccc(-c2ccc(/C=C(\C#N)C(=O)Nc3ccc(C)cc3)o2)cc1 | -11.5
COc1ccc(CCNC(=O)Cn2c(=O)n(-c3ccccc3)c(=O)c3c(C)c(C)sc32)cc1OC | -4.98
COc1ccc(C)cc1NC(=O)CCc1c(C)nn(-c2ccc(N3CCOCC3)nn2)c1C | -3.44
Cc1ccccc1OCc1nc2c3cnn(-c4ccccc4F)c3ncn2n1 | -6.17
CCn1c2c(c(=O)n3ncc(C(=O)N4CCN(c5ccccc5)CC4)c13)CN(Cc1ccc(OC)cc1)CC2 | -22.7
Cc1ccc(C)c(Oc2c(C(F)(F)F)oc3c(CN4CCN(C)CC4)c(O)ccc3c2=O)c1 | -12.2
O=C(O)c1ccc2c(c1)N(Cc1ccc(F)cc1)C(=O)c1ccccc1S2=O (configuration not stated) | -9.29
Cc1ccc(Oc2c(C(F)(F)F)oc3c(CN4CCCCC4)c(O)ccc3c2=O)cc1 | -11.8
NC(=O)C1CCN(C(=O)c2cccc(NC(=O)c3nsc4ccccc34)c2)CC1 | -9.51
O=C(NCCCO)c1nn(-c2ccc(Cl)cc2)nc1CO | -10.5
COc1ccc(CNC(=O)c2ccc3c(O)c(S(=O)(=O)c4ccccc4)c(=O)[nH]c3c2)cc1 | -15.3
Cc1ccccc1-c1nc(CS(=O)(=O)CC(=O)Nc2cc(Cl)cc(Cl)c2)c(C)o1 | -3.85
Cn1c(=O)c2c(nc(Oc3ccc(C#N)cc3)n2Cc2ccc(Cl)cc2Cl)n(C)c1=O | -1.55
CCc1cccc(C)c1NS(=O)(=O)c1c(C)nc2sccn2c1=O | -9.4
CCc1ccc(NC(=O)CCS(=O)(=O)c2cc3c(cc2Cl)NC(=O)CO3)cc1 | 2.42
COc1ccc(-c2ccc(=O)n(CC(=O)Nc3ccc(Br)cc3F)n2)cc1 | -6
Cc1cc(C)c(NC(=O)CSc2nc3nccnc3c(=O)n2CCc2c[nH]c3ccccc23)c(C)c1 | -6.62
COc1ccc(-n2ccn(CC(=O)Nc3ccc(C)c(C)c3)c(=O)c2=O)cc1OC | -14.7
O=C(Nc1nc2c(s1)CCCC2)c1ccccc1F | -19
Cc1cccc(NC(=O)c2nnn(CC(=O)Nc3ccc(C(C)C)cc3)c2N)c1C | -16.1
COc1ccc(-c2cc(-c3ccc(F)cc3)nc3c2COc2ccccc2-3)cc1 | -7.39
Cc1nn(C(C)C(=O)Nc2ccc(C(C)C)cc2)c(=O)c2c1sc1ccccc12 (configuration not stated) | -10.5
Cc1ccc(C)c(Cn2c(CCCNC(=O)C3CCCCC3)nc3ccccc32)c1 | -11.7

Compound | activation [%]
CCN(CC)c1nn2c(=O)c(C(=O)NCCc3ccccc3)cnc2s1 | -13
Cc1ccc(Cn2cc(CCC(=O)NCc3ccc(OC(C)C)cc3)c3ccccc32)cc1 | -8.74
CCCc1nn2c(=O)cc(COC(=O)c3ccc(NC(=O)C(C)Oc4ccccc4)cc3)nc2s1 (configuration not stated) | -6.74
Cc1cc(NC(=O)c2ccc(-c3ccc(Cl)cc3)o2)cc(-c2nc3ncccc3o2)c1O | -5.71
O=C(NCc1ccccc1)c1cccc(NC(=O)N2CCSc3ncccc32)c1 | -9.3
COc1ccc(Cl)cc1NC(=O)C(C)Sc1nc2c(c(=O)[nH]1)CCCC2 (configuration not stated) | 5.09
COc1ccc(NC(=O)CSc2nccn2Cc2ccc3c(c2)OCO3)cc1 | -12.6
Cc1ccc(-c2nc3ccccn3c2Nc2c(C)cccc2C)o1 | -10.6
Cc1ccc(-c2nnc3c4ccccc4c(C)nn23)cc1NC(=O)c1cccc(Br)c1 | -7.24
Cc1ccc(N(CC(=O)NCC(C)c2ccccc2)S(=O)(=O)N(C)C)cc1 (configuration not stated) | 2.28
COc1ccc(-c2c(C)c3ccc(O)c(CN4CCN(C)CC4)c3oc2=O)cc1OC | -9.31
Cc1ccccc1NC(=O)CN1C(=O)C(C)(C)c2ccccc21 | -12
CC(=O)OC1=C(C(C)=O)N(Cc2ccccc2)S(=O)(=O)c2ccccc21 | -7.78
COc1cc(NC(=O)CCn2nc(C)cc2C)cc(OC)c1OC | 0.94
Cc1noc2ncnc(NCc3ccccc3Cl)c12 | -36.2
COc1cccc(Cn2c(CNS(=O)(=O)c3ccc(Cl)s3)nc3cccnc32)c1 | 7.72
Cc1cccc(OCCSc2nc3ccc(NC(=O)COc4ccccc4C)cc3s2)c1 | -6.58
Cc1ccc(OCCn2c(CNc3ccccc3C)nc3ccccc32)cc1 | -7.23
COc1ccc(C2C(=O)N(C3CCCCC3)CC(=O)N2Cc2ccccc2Cl)cc1OC (configuration not stated) | -7.68
CN1CCN(C(CNC(=O)c2ccccc2F)c2ccc3c(c2)OCO3)CC1 (configuration not stated) | -6.11
CC(=O)N1c2ccccc2CC1C(=O)N1CCN(c2ccc(F)cc2)CC1 (configuration not stated) | -14.3
COc1ccc(CNC(=O)CSc2n[nH]c(-c3ccc(F)cc3)n2)cc1 | 3.05
COc1ccc(-c2c(C)nn3c(N4CCC(C(=O)NCCC(C)C)CC4)cc(C)nc23)cc1OC | -9.96
Cc1ccc2c(c1)-c1c(cnn1CC(=O)Nc1ccccc1C#N)CO2 | -5.88
CN1C(=O)c2ccccc2Sc2ccc(NC(=O)Cc3ccc(Cl)cc3)cc21 | -9.11
CN(Cc1ccccc1)c1ccc(-c2nc(-c3ccccc3)no2)cc1[N+](=O)[O-] | -39.7

Source: PubChem BioAssay AID1159614 (National Center for Advancing Translational Sciences (NCATS), 2016)
